{"source": "PubChem BioAssay (NCI)", "test_in_all_cases": "NCI-60 one-dose screen, 48 h (100 = growth as untreated, 0 = no growth, -100 = all killed)", "details_in_all_cases": "10 µM", "key": {"[1]": {"tested_on": "HOP-92 NSCLC"}, "[2]": {"tested_on": "K-562 leukemia"}, "[3]": {"tested_on": "UACC-257 melanoma"}, "[4]": {"tested_on": "SK-MEL-2 melanoma"}, "[5]": {"tested_on": "TK-10 renal"}, "[6]": {"tested_on": "CAKI-1 renal"}, "[7]": {"tested_on": "A498 renal"}, "[8]": {"tested_on": "RPMI-8226 leukemia"}, "[9]": {"tested_on": "OVCAR-3 ovarian"}, "[10]": {"tested_on": "MDA-MB-435 melanoma"}, "[11]": {"tested_on": "HCC-2998 colon"}, "[12]": {"tested_on": "NCI-H522 lung"}, "[13]": {"tested_on": "BT-549 breast"}}, "note": "“And” between values parts separate entries of the source, which are not always exact repeats. Identical values can stand only once. About 83,000 compounds went through this panel and 20% of them were active in at least one assay; those are over-represented in the sample as a whole.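 Negative percent growth values reflect cell death: -40 means 40% of the cells present at the start died, and -100 means all died.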 The source made the active and inactive calls. How the source made its calls: active means growth percent below 10; inactive means the rest.", "data": [{"smiles": "Cc1ccc(CNc2nc3ccc(OC/C(=C/F)CN)cc3o2)cn1", "values": [{"measurement": "growth", "setting": "[1]", "result": "93.9% (inactive)"}, {"measurement": "growth", "setting": "[2]", "result": "108% (inactive)"}, {"measurement": "growth", "setting": "[3]", "result": "104% (inactive)"}, {"measurement": "growth", "setting": "[4]", "result": "110% (inactive)"}, {"measurement": "growth", "setting": "[5]", "result": "71.9% (inactive)"}, {"measurement": "growth", "setting": "[6]", "result": "68.3% (inactive)"}, {"measurement": "growth", "setting": "[7]", "result": "58.4% (inactive)"}, {"measurement": "growth", "setting": "[8]", "result": "105% (inactive)"}, {"measurement": "growth", "setting": "[9]", "result": "109% (inactive)"}, {"measurement": "growth", "setting": "[10]", "result": "99.6% (inactive)"}, {"measurement": "growth", "setting": "[11]", "result": "111% (inactive)"}]}, {"smiles": "COc1cc2c(cc1OC)[C@@H]1N(CC2)C(=O)c2ccccc2[C@@]1(C)C(=O)O", "values": [{"measurement": "growth", "setting": "[1]", "result": "123% (inactive)"}, {"measurement": "growth", "setting": "[12]", "result": "99.8% (inactive)"}, {"measurement": "growth", "setting": "[2]", "result": "105% (inactive)"}, {"measurement": "growth", "setting": "[3]", "result": "107% (inactive)"}, {"measurement": "growth", "setting": "[4]", "result": "109% (inactive)"}, {"measurement": "growth", "setting": "[5]", "result": "107% (inactive)"}, {"measurement": "growth", "setting": "[6]", "result": "101% (inactive)"}, {"measurement": "growth", "setting": "[7]", "result": "89.4% (inactive)"}, {"measurement": "growth", "setting": "[8]", "result": "110% (inactive)"}, {"measurement": "growth", "setting": "[9]", "result": "122% (inactive)"}, {"measurement": "growth", "setting": "[13]", "result": "108% (inactive)"}, {"measurement": "growth", "setting": "[10]", "result": "103% (inactive)"}, {"measurement": "growth", "setting": "[11]", "result": "110% (inactive)"}]}, {"smiles": "C/C=C/CC(C)C(O)[C@H](NC(=O)[C@@H]1CCCN1C(=O)C(C)(C)NC(=O)CCCCCCC)C(=O)N[C@@](C)(CC)C(=O)N[C@@H](CCC(N)=O)C(=O)N[C@H](CCC(N)=O)C(=O)NC(C)(C)C(=O)NC(C)(C)C(=O)N[C@@H](CCC(N)=O)C(=O)N[C@H](CC(C)C)C(=O)N[C@H](CO)CC(C)C", "note": "(stereo partly specified)", "values": [{"measurement": "growth", "setting": "[1]", "result": "106% (inactive) and 29.4% (inactive)"}, {"measurement": "growth", "setting": "[12]", "result": "103% (inactive) and -8.57% (active)"}, {"measurement": "growth", "setting": "[2]", "result": "101% (inactive) and 6.14% (active)"}, {"measurement": "growth", "setting": "[3]", "result": "106% (inactive) and -33.7% (active)"}, {"measurement": "growth", "setting": "[4]", "result": "115% (inactive) and 34% (inactive)"}, {"measurement": "growth", "setting": "[5]", "result": "115% (inactive) and 28.2% (inactive)"}, {"measurement": "growth", "setting": "[6]", "result": "101% (inactive) and 28.5% (inactive)"}, {"measurement": "growth", "setting": "[7]", "result": "-7.1% (active)"}, {"measurement": "growth", "setting": "[8]", "result": "105% (inactive) and -9.85% (active)"}, {"measurement": "growth", "setting": "[9]", "result": "113% (inactive) and 23.8% (inactive)"}, {"measurement": "growth", "setting": "[13]", "result": "118% (inactive) and -60.9% (active)"}, {"measurement": "growth", "setting": "[10]", "result": "104% (inactive) and -47.4% (active)"}, {"measurement": "growth", "setting": "[11]", "result": "114% (inactive) and 24% (inactive)"}]}, {"smiles": "COC1[C@@H]2C[C@H]3C(C)(C)O[C@@](C/C=C(/C)C(=O)O)(C2=O)[C@]32Oc3c(CC=C(C)C)c4c(c(O)c3C(=O)[C@H]12)C=CC(C)(C)O4", "note": "(stereo partly specified)", "values": [{"measurement": "growth", "setting": "[1]", "result": "-36.4% (active)"}, {"measurement": "growth", "setting": "[12]", "result": "-68.6% (active)"}, {"measurement": "growth", "setting": "[2]", "result": "2.55% (active)"}, {"measurement": "growth", "setting": "[3]", "result": "-48.2% (active)"}, {"measurement": "growth", "setting": "[4]", "result": "-65.5% (active)"}, {"measurement": "growth", "setting": "[7]", "result": "-67.8% (active)"}, {"measurement": "growth", "setting": "[8]", "result": "-17% (active)"}, {"measurement": "growth", "setting": "[9]", "result": "-90.6% (active)"}, {"measurement": "growth", "setting": "[13]", "result": "-3.07% (active)"}, {"measurement": "growth", "setting": "[10]", "result": "-58.2% (active)"}, {"measurement": "growth", "setting": "[11]", "result": "-81.9% (active)"}]}, {"smiles": "CC1=C(CN(O)C(N)=O)C2=C(C)C3(CC3)[C@@](C)(O)C(=O)C2=C1", "values": [{"measurement": "growth", "setting": "[1]", "result": "-21.1% (active)"}, {"measurement": "growth", "setting": "[12]", "result": "0.934% (active)"}, {"measurement": "growth", "setting": "[2]", "result": "95.4% (inactive)"}, {"measurement": "growth", "setting": "[3]", "result": "-14.7% (active)"}, {"measurement": "growth", "setting": "[4]", "result": "-47.8% (active)"}, {"measurement": "growth", "setting": "[5]", "result": "-15% (active)"}, {"measurement": "growth", "setting": "[6]", "result": "-3.78% (active)"}, {"measurement": "growth", "setting": "[7]", "result": "-82% (active)"}, {"measurement": "growth", "setting": "[8]", "result": "91.5% (inactive)"}, {"measurement": "growth", "setting": "[9]", "result": "-26.9% (active)"}, {"measurement": "growth", "setting": "[13]", "result": "-24.5% (active)"}, {"measurement": "growth", "setting": "[10]", "result": "-20.2% (active)"}, {"measurement": "growth", "setting": "[11]", "result": "-53.2% (active)"}]}, {"smiles": "N#Cc1nc(-c2ccccc2)oc1N1CCC(S(=O)(=O)F)CC1", "values": [{"measurement": "growth", "setting": "[1]", "result": "94.2% (inactive)"}, {"measurement": "growth", "setting": "[12]", "result": "93.9% (inactive)"}, {"measurement": "growth", "setting": "[2]", "result": "103% (inactive)"}, {"measurement": "growth", "setting": "[3]", "result": "107% (inactive)"}, {"measurement": "growth", "setting": "[4]", "result": "120% (inactive)"}, {"measurement": "growth", "setting": "[5]", "result": "113% (inactive)"}, {"measurement": "growth", "setting": "[6]", "result": "100% (inactive)"}, {"measurement": "growth", "setting": "[7]", "result": "108% (inactive)"}, {"measurement": "growth", "setting": "[8]", "result": "101% (inactive)"}, {"measurement": "growth", "setting": "[13]", "result": "108% (inactive)"}, {"measurement": "growth", "setting": "[10]", "result": "98.8% (inactive)"}, {"measurement": "growth", "setting": "[11]", "result": "104% (inactive)"}]}, {"smiles": "CC1=C(CN(O)C(N)=O)C2=C(C)C3(CC3)[C@](C)(O)C(=O)C2=C1", "values": [{"measurement": "growth", "setting": "[1]", "result": "-3.67% (active)"}, {"measurement": "growth", "setting": "[12]", "result": "-7.03% (active)"}, {"measurement": "growth", "setting": "[2]", "result": "0.207% (active)"}, {"measurement": "growth", "setting": "[3]", "result": "6.8% (active)"}, {"measurement": "growth", "setting": "[4]", "result": "-28.8% (active)"}, {"measurement": "growth", "setting": "[5]", "result": "-5.27% (active)"}, {"measurement": "growth", "setting": "[6]", "result": "4.61% (active)"}, {"measurement": "growth", "setting": "[7]", "result": "-76.5% (active)"}, {"measurement": "growth", "setting": "[8]", "result": "-22.7% (active)"}, {"measurement": "growth", "setting": "[9]", "result": "-3.14% (active)"}, {"measurement": "growth", "setting": "[13]", "result": "12.9% (inactive)"}, {"measurement": "growth", "setting": "[10]", "result": "-42.8% (active)"}, {"measurement": "growth", "setting": "[11]", "result": "-63.1% (active)"}]}, {"smiles": "CC1=C(CCC=NNC(N)=O)C2=C(C)C3(CC3)[C@@](C)(O)C(=O)C2=C1", "values": [{"measurement": "growth", "setting": "[12]", "result": "-62% (active)"}, {"measurement": "growth", "setting": "[2]", "result": "54.7% (inactive)"}, {"measurement": "growth", "setting": "[3]", "result": "-62.1% (active)"}, {"measurement": "growth", "setting": "[5]", "result": "-9.84% (active)"}, {"measurement": "growth", "setting": "[6]", "result": "0.975% (active)"}, {"measurement": "growth", "setting": "[8]", "result": "59.8% (inactive)"}, {"measurement": "growth", "setting": "[13]", "result": "-93.5% (active)"}, {"measurement": "growth", "setting": "[10]", "result": "-27.9% (active)"}, {"measurement": "growth", "setting": "[11]", "result": "-73.2% (active)"}]}, {"smiles": "CC1=C2C(=C[C@@](C)(COS(C)(=O)=O)[C@@H]2O)C(=O)[C@](C)(O)C12CC2", "values": [{"measurement": "growth", "setting": "[1]", "result": "-15.5% (active)"}, {"measurement": "growth", "setting": "[12]", "result": "-6.78% (active)"}, {"measurement": "growth", "setting": "[2]", "result": "3.56% (active)"}, {"measurement": "growth", "setting": "[3]", "result": "0.386% (active)"}, {"measurement": "growth", "setting": "[4]", "result": "-39.5% (active)"}, {"measurement": "growth", "setting": "[5]", "result": "5.33% (active)"}, {"measurement": "growth", "setting": "[6]", "result": "-31.5% (active)"}, {"measurement": "growth", "setting": "[7]", "result": "-61% (active)"}, {"measurement": "growth", "setting": "[9]", "result": "7.64% (active)"}, {"measurement": "growth", "setting": "[13]", "result": "-15.9% (active)"}, {"measurement": "growth", "setting": "[11]", "result": "-25.7% (active)"}]}]}
